Active and inactive are the calls of the source. Unless noted, no rule for the calls is given here.
Key:
[1] = test system: Wnt5a (protein binding on small-molecule microarray); test: small molecules binding Wnt5a protein – biophysical, small-molecule microarray, 635/667 nm fluorescence, primary screen (AID 1142); settings: 635 nm fluorescence, higher = more signal;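 also: fluorescence read at 667 nm with signal to noise per printed feature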
[2] = ATP-based viability of Huh7 replicon cells – cell-based, CellTiter-Glo luminescence, basal, 48 h, cytotoxicity control for HCV replication inhibitor project, primary screen (AID 1143); settings: higher = more signal, called active from +8 up or from −8 down;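 also: Huh7 hepatoma cells carrying a hepatitis C replication reporter with no stimulus; test concentration not given here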
[3] = Pseudomonas biofilm growth suppression – PAO1 strain, BacTiter-Glo luminescence, LB-PBS, primary screen (AID 1144); settings: P. aeruginosa PAO1 biofilm, 12 h, higher = more signal
[4] = basal CRE-LacZ reporter activity in PC12 – cell-based, unstimulated, primary screen (AID 1145); settings: no forskolin, luminescence, 4.5 h, higher = more signal, called active from +8 up or from −8 down
[5] = forskolin-driven CRE-LacZ activity in PC12 – cell-based, CRE-LacZ reporter, forskolin-stimulated, primary screen (AID 1146); settings: luminescence, 4.5 h, higher = more signal, called active from +8 up or from −8 down;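 also: PC12 cells with 6xCRE LacZ reporter stimulated by forskolin 10 µM; beta-galactosidase reporter signal reflecting CREB driven transcription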
[6] = target: Streptavidin (Streptomyces avidinii) (UniProt P22629); test: compounds binding control protein streptavidin – biophysical, small-molecule microarray, 635/667 nm fluorescence, artefact control for SMM compound annotation, primary screen (AID 1147); settings: higher = more signal;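 also: signal reflects streptavidin binding to arrayed compounds as a control protein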
[7] = probe aInhba binding on compound microarray – biochemical, small-molecule microarray, 635/667 nm fluorescence, primary screen (AID 1148); settings: higher = more signal;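 also: score merges 667nm spot fluorescence with signal-to-noise for antibody binding to printed compounds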
Torsin-1A (Homo sapiens) [8] = target: Torsin-1A (Homo sapiens) (UniProt O14656); test: TOR1A wild-type binding on microarray – cell lysate, small-molecule microarray, lysate, 635/667 nm, primary screen (AID 1149); settings: COS7 hTOR1A-WT lysate, 635 nm fluorescence, higher = more signal
Torsin-1A (Homo sapiens) [9] = target: Torsin-1A (Homo sapiens) (UniProt O14656); test: torsin A mutant lysate binding on microarrays – cell lysate, small-molecule microarray, COS7 lysate, 635/667 nm fluorescence, primary screen (AID 1150); settings: COS7 hTOR1A mutant lysate, 635 nm fluorescence, higher = more signal;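 also: score pools 667 nm emission and signal to noise measuring lysate protein binding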
[10] = test system: Sonic hedgehog protein (Shh); test: Sonic hedgehog microarray binding compounds – biochemical, small-molecule microarray, 635/667 nm fluorescence, primary screen (AID 1151); settings: 635 nm fluorescence, higher = more signal;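 also: Shh protein binding to compounds spotted on small-molecule microarray slides; score combines spot fluorescence intensity with signal-to-noise across triplicate slides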
[11] = optical density shifts of acrAB sulA E. coli – strain DRC41, OD650, 48 h, E. coli filamentation inducer project, primary screen (AID 1152); settings: higher = more signal, called active from +8 up or from −8 down;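 also: E. coli MC1000 strain DRC41 lacking acrAB efflux pump and sulA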
[12] = probe aLefty1 binding on compound microarray – biochemical, small-molecule microarray, 635/667 nm fluorescence, primary screen (AID 1153); settings: higher = more signal;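 also: score merges spot fluorescence with signal-to-noise ratio from the scanned slide images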
[13] = plasmodial surface anion channel blockers, osmotic lysis – cell-based, P. falciparum Indochina, OD700, 1 h, primary screen (AID 1154); settings: P. falciparum Indochina infected RBC osmotic lysis, higher = more signal, called active from +8 up or from −8 down
[14] = plasmodial surface anion channel blockers, osmotic lysis – cell-based, P. falciparum Indochina, OD700, 2 h, primary screen (AID 1155);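 also: lysis reports solute entry through the parasite surface anion channel PSAC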; settings: P. falciparum Indochina infected erythrocytes, higher = more signal, called active from +8 up or from −8 down
[15] = changes in parasitized red cell lysis, either direction – P. falciparum Indochina, OD700, 3 h, PSAC antagonist project, primary screen (AID 1156); settings: P. falciparum-infected erythrocytes, osmotic lysis, higher = more signal, called active from +8 up or from −8 down
[16] = plasmodial surface anion channel blockers, osmotic lysis – cell-based, P. falciparum Indochina, OD700, 18 h, primary screen (AID 1157); settings: P. falciparum Indochina infected erythrocytes, osmotic lysis OD700, 18 h; higher = more signal, called active from +8 up or from −8 down
[17] = S6 kinase pathway phospho-S6 level changes – cell-based, A549, cytoblot, luminescence, serum-stimulated, primary screen (AID 1158); settings: 5 h, higher = more signal;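 also: serum-stimulated A549 lung adenocarcinoma cells; signal is phosphorylated S6 detected by cytoblot immunostaining with HRP secondary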
[18] = target: NADPH oxidase 2 (Homo sapiens) (UniProt P04839); test: compounds shifting NOX2 Amplex Red fluorescence – cell-based, HEK293-NOX2, PMA-stimulated, NOX inhibitor project, primary screen (AID 1159); settings: 45 min, higher = more signal, called active from +8 up or from −8 down; also: test concentration not given here
[19] = target: NADPH oxidase 4 (Homo sapiens) (UniProt Q9NPH5); test: compounds shifting NOX4 Amplex Red fluorescence – cell-based, HEK293-NOX4, tetracycline-induced, NOX inhibitor project, primary screen (AID 1160); settings: HEK293-NOX4, Amplex Red H2O2 fluorescence, 45 min; higher = more signal, called active from +8 up or from −8 down
[20] = target: NADPH oxidase 5 (Homo sapiens) (UniProt Q96PH1); test: compounds shifting NOX5 Amplex Red fluorescence – cell-based, HEK293-NOX5, NOX inhibitor project, primary screen (AID 1161); settings: HEK293-NOX5, ionomycin, 45 min, higher = more signal
NADPH oxidase 5 (Homo sapiens), sequence (Q96PH1 whole entry, looked up): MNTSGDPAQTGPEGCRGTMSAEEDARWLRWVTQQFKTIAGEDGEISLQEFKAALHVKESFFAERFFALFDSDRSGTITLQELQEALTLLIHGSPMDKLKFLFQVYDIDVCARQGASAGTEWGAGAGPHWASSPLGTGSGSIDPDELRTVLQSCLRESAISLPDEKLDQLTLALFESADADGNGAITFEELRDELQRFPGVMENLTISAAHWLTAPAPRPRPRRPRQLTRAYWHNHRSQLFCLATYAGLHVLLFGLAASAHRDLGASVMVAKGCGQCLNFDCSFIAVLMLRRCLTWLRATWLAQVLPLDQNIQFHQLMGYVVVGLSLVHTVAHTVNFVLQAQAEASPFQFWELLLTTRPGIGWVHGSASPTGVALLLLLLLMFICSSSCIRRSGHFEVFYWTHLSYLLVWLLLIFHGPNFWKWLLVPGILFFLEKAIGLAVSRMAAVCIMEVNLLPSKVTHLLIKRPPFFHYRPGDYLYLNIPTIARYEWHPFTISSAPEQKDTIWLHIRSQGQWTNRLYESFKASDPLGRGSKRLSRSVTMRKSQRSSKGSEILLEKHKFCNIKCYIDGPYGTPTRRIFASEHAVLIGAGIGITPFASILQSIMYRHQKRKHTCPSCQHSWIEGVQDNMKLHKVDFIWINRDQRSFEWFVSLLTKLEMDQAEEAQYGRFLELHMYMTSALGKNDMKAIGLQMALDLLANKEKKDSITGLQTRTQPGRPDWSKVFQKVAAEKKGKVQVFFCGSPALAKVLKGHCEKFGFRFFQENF

NADPH oxidase 2 (Homo sapiens), sequence (P04839 whole entry, looked up): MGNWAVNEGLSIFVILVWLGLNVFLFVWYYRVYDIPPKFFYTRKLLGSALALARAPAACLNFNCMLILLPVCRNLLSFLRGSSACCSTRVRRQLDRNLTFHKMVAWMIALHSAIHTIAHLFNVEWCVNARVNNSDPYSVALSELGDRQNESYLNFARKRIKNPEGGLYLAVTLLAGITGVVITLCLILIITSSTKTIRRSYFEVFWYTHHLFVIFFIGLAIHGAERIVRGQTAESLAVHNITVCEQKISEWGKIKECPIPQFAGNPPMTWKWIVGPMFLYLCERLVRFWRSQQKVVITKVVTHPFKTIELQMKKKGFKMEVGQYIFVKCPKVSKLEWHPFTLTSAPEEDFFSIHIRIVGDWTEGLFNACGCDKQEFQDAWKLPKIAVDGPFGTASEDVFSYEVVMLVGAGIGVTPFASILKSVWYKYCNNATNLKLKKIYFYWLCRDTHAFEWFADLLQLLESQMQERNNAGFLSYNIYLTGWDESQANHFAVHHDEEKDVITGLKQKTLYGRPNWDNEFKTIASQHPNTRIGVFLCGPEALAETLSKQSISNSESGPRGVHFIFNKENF
Torsin-1A (Homo sapiens), sequence (O14656 whole entry, looked up): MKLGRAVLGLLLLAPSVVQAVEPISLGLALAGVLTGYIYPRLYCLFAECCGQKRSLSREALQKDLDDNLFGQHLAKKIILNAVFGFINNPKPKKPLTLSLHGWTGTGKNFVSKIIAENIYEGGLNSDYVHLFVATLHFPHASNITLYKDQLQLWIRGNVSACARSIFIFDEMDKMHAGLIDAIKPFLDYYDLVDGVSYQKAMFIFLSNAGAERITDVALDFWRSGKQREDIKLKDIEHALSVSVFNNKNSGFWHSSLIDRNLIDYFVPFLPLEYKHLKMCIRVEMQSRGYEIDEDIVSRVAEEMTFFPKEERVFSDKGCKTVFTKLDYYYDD
NADPH oxidase 4 (Homo sapiens), sequence (Q9NPH5 whole entry, looked up): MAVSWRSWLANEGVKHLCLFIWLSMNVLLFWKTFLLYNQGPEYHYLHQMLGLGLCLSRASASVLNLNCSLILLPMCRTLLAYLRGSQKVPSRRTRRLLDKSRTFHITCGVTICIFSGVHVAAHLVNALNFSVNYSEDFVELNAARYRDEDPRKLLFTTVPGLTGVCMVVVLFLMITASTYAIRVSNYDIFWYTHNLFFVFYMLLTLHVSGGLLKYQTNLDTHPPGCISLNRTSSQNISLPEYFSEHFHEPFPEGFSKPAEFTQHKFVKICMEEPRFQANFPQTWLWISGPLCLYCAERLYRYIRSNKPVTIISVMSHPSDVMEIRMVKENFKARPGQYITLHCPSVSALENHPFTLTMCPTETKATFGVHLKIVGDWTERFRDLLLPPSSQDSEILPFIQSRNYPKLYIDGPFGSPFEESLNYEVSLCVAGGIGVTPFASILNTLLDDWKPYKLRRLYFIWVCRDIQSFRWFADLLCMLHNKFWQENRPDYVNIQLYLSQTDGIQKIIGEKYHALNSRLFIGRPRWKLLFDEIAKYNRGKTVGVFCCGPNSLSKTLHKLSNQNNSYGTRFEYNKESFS
Streptavidin (Streptomyces avidinii), sequence (P22629 whole entry, looked up): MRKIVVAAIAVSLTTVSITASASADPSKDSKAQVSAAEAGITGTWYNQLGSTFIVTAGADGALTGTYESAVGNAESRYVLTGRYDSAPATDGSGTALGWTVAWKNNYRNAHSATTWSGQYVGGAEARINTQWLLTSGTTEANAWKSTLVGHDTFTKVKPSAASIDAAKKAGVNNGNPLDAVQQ

SMILES	composite z-score [1]	z-score [2]	z-score [3]	z-score [4]	z-score [5]	composite z-score [6]	composite z-score [7]	composite z-score (Torsin-1A (Homo sapiens) [8])	composite z-score (Torsin-1A (Homo sapiens) [9])	composite z-score [10]	z-score [11]	composite z-score [12]	z-score [13]	z-score [14]	z-score [15]	z-score [16]	z-score [17]	z-score [18]	z-score [19]	z-score [20]
CC(C)N1C(=O)c2ccccc2[C@](C)(C(=O)NCCCN(C)C)[C@@H]1c1ccc(CO)cc1	-0.265	0.17 (inactive)	0.352 (inactive)	-0.0888 (inactive)	-0.297 (inactive)	0.578	-0.204	3.98	3.56	0.0142	0.0259 (inactive)	0.0201	2.5 (inactive)	0.347 (inactive)	0.766 (inactive)	0.4 (inactive)	0.564	0.288 (inactive)	0.893 (inactive)	1.15
C=C(CCCC)C(=O)CC[C@@H](OC(=O)c1ccccc1-c1ccccc1C(=O)O)c1ccc(CO)o1	0.233	0.0462 (inactive)	-0.0968 (inactive)	-0.219 (inactive)	0.432 (inactive)	-0.3	0.181	1.29	0.854	1.08	-0.467 (inactive)	0.379	1.6 (inactive)	0.228 (inactive)	1.19 (inactive)	0.161 (inactive)	-0.946	1.35 (inactive)	-0.203 (inactive)	-0.475
CN1C(=O)C2C=CC(C(O)c3ccc(Br)cc3)N(Nc3ccccc3)C2C1=O (stereo not given)	-0.323	1.06 (inactive)	-0.595 (inactive)	1.6 (inactive)	0.127 (inactive)	-0.524	-0.0523	0.24	0.828	-1.09	-0.506 (inactive)	0.106	0.884 (inactive)	0.708 (inactive)	0.302 (inactive)	0.826 (inactive)	-0.595	-0.592 (inactive)	-4.5 (inactive)	-2.23
NC(=O)NCC#Cc1ccc2c(c1)[C@]1(C(=O)N2)[C@H](c2ccc(O)cc2)N2[C@H](c3ccccc3)[C@H](c3ccccc3)OC(=O)[C@H]2[C@@H]1C(=O)N1CCN(c2ncccn2)CC1	0.0724	0.449 (inactive)	0.185 (inactive)	1.21 (inactive)	0.128 (inactive)	0.0219	0.181	-0.219	0.412	-0.37	0.642 (inactive)	0.266	1.36 (inactive)	0.747 (inactive)	0.458 (inactive)	0.565 (inactive)	-0.0168	1.06 (inactive)	0.478 (inactive)	1.68
O=C1C2C=CC(C(O)c3ccc(-c4ccccc4)s3)N(Nc3ccccc3F)C2C(=O)N1c1ccccc1 (stereo not given)	0.26	0.0093 (inactive)	-0.729 (inactive)	0.629 (inactive)	0.383 (inactive)	1.06	-0.205	0.254	0.404	0.433	-1.69 (inactive)	0.282	4.17 (inactive)	1.66 (inactive)	0.8 (inactive)	1.27 (inactive)	-0.501	-0.49 (inactive)	-4.68 (inactive)	-3.41
COCCOC(=O)N1C(=O)[C@@]2(c3cc(C#Cc4ccc(OC)cc4)ccc31)[C@H](c1ccc(O)cc1)N1[C@H](c3ccccc3)[C@H](c3ccccc3)OC(=O)[C@H]1[C@@H]2C(=O)N1CCN(c2ncccn2)CC1	-0.0114	-0.949 (inactive)	-0.166 (inactive)	-0.114 (inactive)	0.75 (inactive)	0.0875	0.199	0.487	0.651	0.982	0.714 (inactive)	-0.0601	1.45 (inactive)	0.876 (inactive)	-0.969 (inactive)	0.59 (inactive)	-0.63	1.87 (inactive)	-1.34 (inactive)	-0.0267
Cc1c(NC(=O)/C(C#N)=C/C=C/c2ccccc2)c(=O)n(-c2ccccc2)n1C	0.17	-0.328 (inactive)	0.374 (inactive)	-0.967 (inactive)	-0.733 (inactive)	0.783	0.0018	0.172	0.426	0.522	0.813 (inactive)	-0.213	1.96 (inactive)	0.379 (inactive)	0.0643 (inactive)	0.205 (inactive)	-0.25	-0.328 (inactive)	0.0418 (inactive)	0.649
CC(=O)n1cc(C(O)C2C=CC3C(=O)N(c4ccccc4)C(=O)C3N2Nc2ccc(C#N)cc2)c2ccccc21 (stereo not given)	0.523	0.853 (inactive)	-0.935 (inactive)	-0.512 (inactive)	0.1 (inactive)	0.846	0.11	-0.467	0.522	-0.38	-0.947 (inactive)	0.201	21.5 (active)	6.32 (inactive)	0.566 (inactive)	1.37 (inactive)	-0.784	-1.15 (inactive)	-4.31 (inactive)	-3.01

— PubChem BioAssay
